Assay outcomes (PubChem BioAssay)
Pf Dd2 growth – Plasmodium falciparum Dd2 growth inhibition; P. falciparum Dd2 growth, SYBR Green, 72 h; Potency, µM (top dose mostly 28.9 µM), for the others: at the top dose activity, negative = inhibition, most hits filed as inhibitors; 120,000 tested, 4.3% active; AID 1347417; active = well fitted inhibition curve with a large enough effect;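 also: plate controls were DMSO vehicle for no effect and reference drug for full effect; nearly all actives have a fitted effect of over 65% in size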
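Readout: SYBR Green fluorescence, 485 nm excitation, 535 nm emission, after ~16 h lysis at 37C. Before that, Dd2-infected red cells (2.5% hematocrit) grew 72 h with compound, 29 uM top final concentration.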
Numbers without * were called inactive; ! = not active in a repeat; [ ] = dose if it differs, or a comment. The entries come from a sample that favours hits as a whole. Potency is read from the fitted curve at half-maximal effect.

For COCC1CN(C(C)=O)CC12CCN(C(=O)CCCc1ccccc1)CC2 (stereo not given) the results were Pf Dd2 growth inactive.
Screening COc1ccc(CNC(=O)C2CCN(C(=O)c3ncn4c3COC(c3ccc(C)cc3)C4)CC2)cc1 (stereo not given) returned Pf Dd2 growth inactive.
`COCCNC(=O)c1nc(-c2cccnc2)c2cnccn12` gave Pf Dd2 growth 0.3%[44.1 µM].
For COC(=O)c1c(-c2ccc(Cl)cc2)noc1N1CCN(c2cccc(C)c2C)CC1 the results were Pf Dd2 growth 4.47µM*.
COCCOCc1nc(C2CCN(C(=O)Nc3ccc(OC)c(OC)c3)CC2)no1 was read as Pf Dd2 growth 6.2%.
Screening COCC1CN(C)CC12CCN(C(=O)Cc1cccc(F)c1)CC2 (stereo not given) returned Pf Dd2 growth inactive.
COc1ccc(-c2csc3ncnc(Nc4cccc(F)c4)c23)cc1 was read as Pf Dd2 growth 46.7%.
`CC1=C[C@@H](CNCc2ccncc2)[C@H](C(C)C)C[C@H]1Cc1nnc(C)o1` gave Pf Dd2 growth inactive.
Screening CC1=C[C@@H](CNC(=O)c2cnccn2)[C@H](C(C)C)C[C@H]1Cc1nnc(-c2ccccc2F)o1 returned Pf Dd2 growth -5.7%.
For O=C(CC1N=C2c3ccccc3N=C(SCC(=O)Nc3ccccc3F)N2C1=O)NCc1cccs1 (stereo not given) the results were Pf Dd2 growth 3.98µM*.
`CC(C)C(=O)N1CCN(c2nc3c(s2)CC(C(=O)NCc2ccco2)CC3)CC1` (stereo not given) gave Pf Dd2 growth 12.6µM*.
`O=C(NCCN1CCN(c2ccccc2F)CC1)C1COc2ccccc2C1` (stereo not given) gave Pf Dd2 growth 2.9%.
`Cc1ccc(NC(=O)C(=O)NCC2(c3ccccc3)CCCC2)cc1C` gave Pf Dd2 growth 2.9%.
COc1ccc(-c2cc3c(cn2)CN(Cc2ccccc2)CCN3)cc1OC was read as Pf Dd2 growth 11.2µM*.
`CN(C)c1ccc2nnc(-c3cc(C(=O)N(C)c4ccccc4)ccn3)n2n1` gave Pf Dd2 growth -16.8%[44.1 µM].
O=C(CCC[C@H]1NC[C@@H]2CC1CN(Cc1ccccc1)C2)N1CCCC1 was read as Pf Dd2 growth -5.9%.
Screening COc1ccc(C2=CC(c3ccc(N(C)C)cc3)n3nnnc3N2)cc1 (stereo not given) returned Pf Dd2 growth 82.8%.
Screening N#Cc1ccc(CN2CCC(c3nc4ccncc4[nH]3)C2)cc1 (stereo not given) returned Pf Dd2 growth 10µM*!.
O=C(NCc1nnc2cc(-c3nc(C4CC4)no3)ccn12)c1ccoc1 was read as Pf Dd2 growth -22.4%.
`COc1ccc(C(=O)N2CC[C@H]3C(=O)NCCCCCCN(Cc4ccncc4)[C@@H]3C2)cc1F` gave Pf Dd2 growth inactive.
For Cc1ccc(O)c(NC(=O)c2cc(-c3ccccc3O)no2)c1 the results were Pf Dd2 growth 2.24µM*.
COC(=O)c1c(NC(=O)COc2cc(C)ccc2C(C)C)sc2c1CCC(C)C2 (stereo not given) was read as Pf Dd2 growth 24.2%.
Screening N#Cc1cccc(C(=O)N2CCC3(CC2)NC(=O)N(Cc2ccccc2Cl)C3=O)c1 returned Pf Dd2 growth inactive.
For C[C@@H](NC(=O)Cc1ccccc1)c1onc(-c2ccc(Cl)cc2)c1C(=O)O the results were Pf Dd2 growth -7.9%[44.1 µM].
Screening CCC1=C(C(=O)OC)C(c2ccccc2)N2C(CC(=O)NCC3CC3)=CSC2=N1 (stereo not given) returned Pf Dd2 growth -3.1%.
O=C1COc2ccc(-c3ccsc3)nc2CN1Cc1ccccc1 was read as Pf Dd2 growth -5.0%[44.1 µM].
Screening CN1CCN(C(=O)[C@@H]2CCC[C@@H](NC(=O)c3ccc4c(c3)OCO4)CN(C)C(=O)C2)CC1 returned Pf Dd2 growth -4.3%.
For O=C1NCCCCCN(C(=O)C2CC=CC2)[C@H]2CCC[C@@H]12 the results were Pf Dd2 growth 2.5%.
For CCCc1nc(C)cc(N2CCC(NCCc3ccc(Cl)cc3)CC2)n1 the results were Pf Dd2 growth 10µM*.
Screening COc1ccc(CNCC2(COc3cccnc3)C[C@@H](O)[C@@H](O)C2)cc1 (stereo not given in full) returned Pf Dd2 growth -16.7%[44.1 µM].
Screening COCCCn1c(C)cc(C(=O)N2CC(COC)C3(CCNCC3)C2)c1C (stereo not given) returned Pf Dd2 growth 34.2%.
CCOc1ccc(-c2nnc(CCC(=O)NC(C)CC)c(=O)[nH]2)cc1 (stereo not given) was read as Pf Dd2 growth -18.2%.
For O=C1NCCCCCCN(Cc2ccncc2)[C@@H]2CN(C3CCOCC3)CC[C@@H]12 the results were Pf Dd2 growth 7.9%.
COCc1nc(C2CCCN(C(=O)NCC(C)C)C2)no1 (stereo not given) was read as Pf Dd2 growth -8.7%.
Screening COc1cccc(-c2cc(-c3ccncc3)c3cncn3c2)c1OC returned Pf Dd2 growth 10µM*.
`COc1cc(NC(=O)O[C@@H]2CC[C@]3(C)C(CC[C@@H](O)[C@H]3CC(=O)N3CCCC3)[C@]2(C)CO)cc(OC)c1OC` (stereo not given in full) gave Pf Dd2 growth inactive.
For Cc1cnc(C2CCNC2)n1C(C)C (stereo not given) the results were Pf Dd2 growth 0.8%.
`Cc1cccc(CN2CCC(CNc3ncnc4onc(-c5ccc(Cl)cc5)c34)CC2)c1` gave Pf Dd2 growth -6.1%.
For O=C(CC1CCOCC1)NCc1ccc(OC(F)(F)F)cc1 the results were Pf Dd2 growth 39.9%.
For O=C(c1ccc(Cl)cc1)N1CCC(n2cc(-c3nc(-c4ccccc4)no3)nn2)C1 (stereo not given) the results were Pf Dd2 growth -17.1%.
C[C@@H](NC(=O)C[C@@H]1c2nc(-c3cccnc3)sc2C[C@@H]2[C@](C)(CO)[C@H](O)CC[C@]21C)c1ccccc1 was read as Pf Dd2 growth -23.6%.
`CN(Cc1ccon1)C(=O)c1ccc2c(c1)[nH]c(=O)n2C1CCC(O)CC1` (stereo not given) gave Pf Dd2 growth -4.2%.
`Cc1ccc(N2C(=O)CSC23C(=O)N(Cc2ccccc2F)c2ccccc23)cc1F` (stereo not given) gave Pf Dd2 growth inactive.
`O=C1CC2(CCN([S+](=O)([O-])c3ccccc3)CC2)Oc2ccccc2N1` gave Pf Dd2 growth inactive.
Screening CC(=O)NCC(=O)N[C@@H]1CN(Cc2ccccc2)C[C@H]1CO returned Pf Dd2 growth 5.9%.
CCS(=O)(=O)N1CCCN(C)c2ccccc21 was read as Pf Dd2 growth -19.2%.
For CNC(=O)N1CCC(C2CCN(Cc3ccncc3)C2)CC1 (stereo not given) the results were Pf Dd2 growth 5.3%.
Cc1ccc(Oc2c(C(F)(F)F)oc3c(CN4CCC(C)CC4)c(O)ccc3c2=O)cc1 was read as Pf Dd2 growth 1µM*.
`Cn1nccc1OCc1cn2c(=O)n(C)cc(-c3cccc(C(F)(F)F)c3)c2n1` gave Pf Dd2 growth -15.8%[44.1 µM].
For CC(=O)Nc1ccc(NC(=O)c2ccc3c(c2)CCN3S(=O)(=O)c2ccc(C)cc2)cc1 the results were Pf Dd2 growth 18.9%.
Screening COc1ccc(C(=O)N2CCc3onc(-c4ccc(C(F)(F)F)cc4)c3C2)o1 returned Pf Dd2 growth -7.3%.
`Cc1cc(C(=O)N(CCC(=O)NCCC(C)C)CCC(C)C)c(C)o1` gave Pf Dd2 growth 11.2µM*.
`CN(CCc1ccccn1)C(=O)c1cn(CCN2CCNCC2)nn1` gave Pf Dd2 growth 0.5%.
